Source: PubChem BioAssay (several laboratories)
sPLA2-III inh: Inhibits HGIII-sPLA2 liposome hydrolysis, primary screen | Q9NZ20 | QFRET BODIPY PC-A2 liposome hydrolysis, fluorescence | 0.56% of 370,000 active | inhibition, % at 12.2 µM;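 active = inhibition above mean plus 3 SD of compounds lying within the high and low control bounds, cut at about 19% in these data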
ADAM17 inh: ADAM17 inhibition, QFRET primary screen | P78536 | recombinant ADAM17, EDANS/DABCYL FRET peptide cleavage | inhibition, % at 6.95 µM | 0.83% of 370,000 active | AID 720648;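 active = inhibition above the mean of compounds lying between control limits plus 3 SD, set per campaign, cut at about 8.5% in these data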
ADAM10 inh: ADAM10 inhibition, QFRET primary screen | O14672 | recombinant ADAM10, EDANS/DABCYL FRET peptide cleavage, 3 h | inhibition, % at 7 µM | 0.62% of 370,000 active;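 active = inhibition above a per-campaign cutoff equal to the mean of compounds falling between control-based bounds plus 3 SD, cut at about 20% in these data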
FAS-TE inh: inhibitors of human fatty acid synthase thioesterase domain; P49327; inhibition, % at 15 µM; 0.67% of 360,000 active; recombinant FAS-TE, OMFH fluorogenic substrate, fluorescence endpoint;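 active = compounds whose normalised, plate-corrected inhibition of enzyme fluorescence in the single-dose primary screen is 50% or more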
GRIN3A LBD mod: modulators (binders) of human NR3A ligand-binding domain; NR3A LBD differential scanning fluorimetry, Tm shift; 0% = protein alone, 100% = glycine-bound protein; Tm shift relative to glycine control, % at 25 µM; 2.5% of 340,000 active; AID 1259313;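 active = melting temperature shift of at least 10% of the positive control shift, at one fixed dose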
Numbers stand for hits; . = inactive; / = not tested or not shown. Hits are enriched below; roughly 4.3% of the tested compounds scored in any of these assays.

SMILES	sPLA2-III inh	ADAM17 inh	ADAM10 inh	FAS-TE inh	GRIN3A LBD mod
COc1ccc(O)c(/C=N/NC(=O)c2ccc(OCc3cccc(Br)c3)cc2)c1	.	.	.	.	27.4
COc1cc(S(=O)(=O)N2CCC(O)(c3cccc(C(F)(F)F)c3)CC2)ccc1-n1cnnn1	.	.	.	.	/
NC1=NC(=O)CC(C(=O)NCCc2ccccc2)S1 (configuration not stated)	.	.	.	.	10
COC(=O)C1CN(Cc2cn(Cc3ccc(C)cc3)nn2)CCS(=O)(=O)N1Cc1ccc(OC)cc1 (configuration not stated)	.	.	.	/	/
CCOc1ccc(NC(=O)Nc2nc(SCC)ns2)cc1	.	.	.	.	37
COc1ccc(NC(=O)Nc2cccc3c2O[C@H](CN(C)S(=O)(=O)c2cn(C)cn2)[C@@H](C)CN([C@H](C)CO)C3=O)cc1	.	.	.	.	15.5
O=C(Nc1ccc(F)cc1)c1ccccc1	.	.	.	.	15.7
CCOc1ccc(NC(=O)NC(=O)N(C(C)C)S(C)(=O)=O)cc1	.	.	.	.	18
COc1ccc(NS(=O)(=O)c2cccc(NC(=O)c3ccc(Cl)nc3)c2)cc1	.	.	.	.	.
CC(C)CNC(=O)CC1Oc2ccccc2NC1=O (configuration not stated)	.	.	.	/	/
CN(CC(=O)Nc1ccc(Cl)cc1)C(=O)c1cc(-c2cccs2)nn1-c1ccccc1	.	.	.	.	.
CCCC1CCC2(CC1)CCC2OC(=O)Nc1cccc(C(F)(F)F)c1 (configuration not stated)	.	.	.	/	/
O=C(Nc1ccccc1)Nc1snnc1C(=O)Nc1cccc(O)c1	.	.	.	.	24
Cc1ccc(-c2cc(C(=O)N/N=C/C=C/c3ccccc3)n[nH]2)s1	.	.	.	.	18.6
O=C(Nc1cccc(C(F)(F)F)c1)C1Cc2c(-c3ccc(Cl)cc3)ccnc2O1 (configuration not stated)	.	.	.	.	/
O=C(N/N=C/c1[nH]c2ccccc2c1Cl)c1cccc(Br)c1	.	.	.	.	12
COc1ccc(NC(=O)N2CCC(N(C)CCC(C)C)CC2)cc1OC	.	.	.	/	/
O=C(NC(=S)Nc1cc(-c2nc3ccccc3[nH]2)ccc1Cl)c1ccc2c(c1)OCO2	.	.	.	.	18
N#C/C(C(=O)Nc1ccc(Cl)cc1)=C(/S)Nc1ccccc1	.	.	.	.	32.5
COc1ccc(Oc2cn[nH]c2-c2ccc(OCC(=O)NN)cc2O)cc1	.	.	.	.	.
CNc1nc(N/N=C/c2ccc([N+](=O)[O-])cc2)nc(Nc2ccccc2)n1	.	.	.	.	30
COc1ccc2oc(C(=O)Nc3nc4ccc(S(C)(=O)=O)cc4s3)c(C)c2c1	.	.	.	.	19
Cc1ccccc1OCCCN1CCC(C(O)(c2ccccc2)c2ccccc2)CC1	.	.	.	/	/
CCOc1ccc2nc(NS(=O)(=O)c3ccc4c(c3)n(C)c(=O)n4C)sc2c1	.	.	.	.	29
COC(=O)C1=C(C)N(C)C(=NCc2ccccc2C(F)(F)F)NC1c1ccc(C(F)(F)F)cc1 (configuration not stated)	.	.	.	/	/
SMILES	sPLA2-III inh	ADAM17 inh	ADAM10 inh	FAS-TE inh	GRIN3A LBD mod
CC(C)(C)c1cc(C(=O)N/N=C/c2ccncc2)n[nH]1	.	.	.	.	467.9
Cc1ccnc(Nc2nc(-c3ccc(O)cc3O)cs2)c1	.	.	.	.	40
CSc1ccc(/C=C/C(=O)c2ccc(O)cc2)cc1	.	.	.	.	11
COc1ccc(C2CC(c3ccccc3Cl)=NN2c2ccc(S(N)(=O)=O)cc2)cc1 (configuration not stated)	.	.	.	.	11.4
Cc1ccc2nc(C3CCCN(C(=O)NCc4ccccc4)C3)[nH]c2c1 (configuration not stated)	.	.	.	.	16
Cc1ccc(OC[C@@H](O)CN2CCC(C(O)(c3ccccc3)c3ccccc3)CC2)cc1	.	.	.	/	/
Cc1cc(C)c(OCC(=O)Nc2ccc(NC(=O)c3ccco3)cc2)c([N+](=O)[O-])c1	.	.	.	.	.
CCOc1cc(S(=O)(=O)Nc2ccc(Cl)cn2)ccc1F	.	.	.	.	11
CC(=O)Nc1ccc(S(=O)(=O)Nc2nc3ccccc3nc2Nc2ccc(N)cc2)cc1	.	.	.	.	.
CC(C)CNc1cccc2c1S(=O)(=O)N(Cc1cn(Cc3ccc(F)cc3)nn1)Cc1ccccc1O2	.	.	.	/	/
N/C(=N\OC(=O)/C=C/c1ccccc1Cl)c1ccncc1	.	.	.	.	12
Cc1noc(NS(=O)(=O)c2ccc(NC(=O)Nc3ccc(Cl)c(Cl)c3)cc2)c1C	.	.	.	.	35.9
O=c1[nH]c(-c2ccc(O)cc2)nc2scc(-c3cccs3)c12	.	.	.	.	19
COc1ccc(NC(=O)CSc2nnc(-c3cccc(O)c3)o2)cc1	.	.	.	.	14
CC1CCCN(c2ccc(/C=C(\C#N)c3nn(-c4ccccc4)c(N)c3C#N)cc2[N+](=O)[O-])C1 (configuration not stated)	.	.	.	.	12
O=C(NCc1cccs1)O[C@H]1CC[C@@]23CCCN2C(=O)CCC[C@H]3C1	.	.	.	/	/
CC(C)CN1C(=O)[C@@]2(CC(=O)N(C)C2c2ccccc2)c2cc(-n3cc(CCc4ccccc4)nn3)ccc21 (some centres not stated)	.	.	.	/	/
O=C(CCNc1ccc(F)cc1)c1cccc([N+](=O)[O-])c1	.	.	.	.	.
Cc1ccc(S(=O)(=O)NCC2CCN(C(=O)C(=O)c3cc4ccccc4o3)CC2)cc1	.	.	.	/	/
O=C(Nc1ccccc1C(=O)O)c1ccc(NC(=O)c2ccc(Br)o2)cc1	/	/	/	.	13
CC(C)OC1(c2ccccc2)OC(=O)c2ccccc21 (configuration not stated)	.	.	.	.	.
COc1ccc(Cn2nnnc2C(CC(C)C)N2CCN(c3ccccc3)CC2)cc1 (configuration not stated)	.	.	.	.	18
O=C(O)C(Cc1ccccc1)N1C(=O)c2c(Cl)c(Cl)c(Cl)c(Cl)c2C1=O (configuration not stated)	.	.	.	.	11.3
C[C@H]1COc2cc(N3CCCC3)ccc2S(=O)(=O)N1	.	.	.	/	/
CCOC(=O)[C@]12CCCCC/C=C\1N(CCc1ccc(Cl)cc1)C(=O)[C@H]2CC(=O)NCc1ccc(OC)c(OC)c1	.	.	.	/	/
SMILES	sPLA2-III inh	ADAM17 inh	ADAM10 inh	FAS-TE inh	GRIN3A LBD mod
O=C(Nc1ccc(O)cc1)c1ccc(NC(=O)c2cccs2)cc1	.	.	.	.	28
C[C@H](O)[C@@H]1C(=O)N2CCc3c([nH]c4c(-c5ccccc5)cccc34)[C@@H]2C[C@@H]1N(C)C(=S)Nc1ccc(C#N)cc1	.	.	.	/	/
Oc1cc(O)cc(C=Cc2ccc(O)c(O)c2)c1	.	.	.	/	/
CC1C(=O)N(Cc2cn(CC3CCCCC3)nn2)CCS(=O)(=O)N1Cc1ccc(-c2cccc(CO)c2)cc1 (configuration not stated)	.	.	.	.	/
CSc1nc(N)nc(SCC(=O)OC(C)C)c1C#N	.	.	.	.	.
Cc1cc(C(=O)OCC(=O)Nc2ccccc2[N+](=O)[O-])c2ccccc2n1	.	.	.	.	.
COC(=O)N1C[C@H](OCc2ccc3c(c2)OCO3)[C@H]2C[C@@H]1c1ccccc1O2	.	.	.	/	/
CCN(CC)C(=O)CC[C@@H]1CC[C@]2(CCCN(Cc3ccccn3)C2)O1	.	.	.	/	/
CC(C)NC(=O)N(C)C[C@@H]1OCCCC[C@@H](C)Oc2ccc(NC(=O)Nc3ccc(F)cc3)cc2C(=O)N([C@H](C)CO)C[C@@H]1C	.	.	.	.	/
CC(=O)C1CCC2C3CC=C4CC(SC(=N)N)CCC4(C)C3CCC12C (configuration not stated)	37	.	.	.	.
CCN1CCN(c2ccc(S(=O)(=O)N3CCOCC3)cc2NC(=O)C2CCC(C(C)(C)C)CC2)CC1 (configuration not stated)	.	.	.	.	19
COc1ccc(NC(=O)N2CCCC(c3nc(-c4ccc(C(C)C)cc4)no3)C2)cc1 (configuration not stated)	.	11	25	.	.
